Our source for the Potency and outcome values is PubChem BioAssay (NCATS).

Experiment [1] has as its target Voltage-gated inwardly rectifying potassium channel KCNH2 (Homo sapiens) (UniProt Q12809). Description: qHTS Assay for Small Molecule Inhibitors of the Human hERG Channel Activity (AID 588834).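 Further: lower thallium flux fluorescence means stronger hERG block; nearly all actives have a fitted effect of over 50% in size.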 Further: potency means the concentration at half of the fitted maximal effect. To be noted: U2OS BacMam hERG, FluxOR thallium flux fluorescence; series mostly up to 46.1 µM. The method in brief:
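Measured: FluxOR fluorescence after thallium stimulation in U2OS cells transduced with hERG by baculovirus. Compounds pre-incubated around 10 min; medium Opti-MEM with 2% FCS. AC50 from Hill equation.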
In general terms: qHTS replaces the single test concentration by a dilution series.

A short description of experiment [2]: qHTS of Trypanosoma Brucei Inhibitors: LOPAC Validation (AID 624147). Particulars: purified enzyme assay, luminescence, 45 min; series mostly up to 57.5 µM. Summed up: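 Quantitative HTS: titrated library compounds versus trypanosomal pyruvate kinase in TEA buffer (pH 7.2) containing KCl, MgCl2, BSA and Tween-20. Reactions were initiated with ADP, 130 uM final. Kinase-Glo Plus luminescence was read after 45 min at RT.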

In experiment [3] the target is Glucagon-like peptide 1 receptor (Homo sapiens) (UniProt P43220). Nature of the experiment: qHTS of GLP-1 Receptor Agonists: LOPAC Validation (AID 624148).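 Further: higher luminescence signal means agonism.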 Particulars: GLP-1R agonist cell assay; series mostly up to 46.1 µM. The method in brief: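 HEK293 cells stably co-expressing GLP-1R and a cAMP-responsive luciferase reporter, plated 12 hours before compound, then incubated 4-6 hr at 37 deg C. Luminescence read 12 min after detection reagent.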

Experiment [4] can be described thus: qHTS of Nrf2 Activators: LOPAC Validation (AID 624149). Particulars: Nrf2/ARE reporter cell assay; series mostly up to 46.1 µM. Summed up: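 Luminescence read-out of ARE-luciferase activation: AREc32_Fluc cells treated with compounds for 24 hr at 37 deg C, then lysed with Steady-Glo for 30 min at room temperature before reading.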
In experiment [5] the target is Glutaminase kidney isoform, mitochondrial (Homo sapiens) (UniProt O94925). Nature of the experiment: qHTS for Inhibitors of Glutaminase (GLS): LOPAC Validation (AID 624146). Further: nearly all actives have a fitted effect of over 60% in size. Further: potency means the concentration at half of the fitted maximal effect. To be noted: glutaminase enzyme activity inhibition; series mostly up to 46.1 µM. Summed up: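 Human kidney-isoform GLS in 45 mM KH2PO4 pH 8.2, 0.02% Tween-20, with compound, started with 1mM L-Glutamine (added stock). Glutamate oxidase/HRP/Amplex red coupled fluorescence read at start and after 30 min at RT.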

The target of experiment [6] is Luciferin 4-monooxygenase (Photinus pyralis) (UniProt P08659). Nature of the experiment: Biochemical firefly luciferase enzyme assay for NPC (AID 624030).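 Further: purified P. pyralis luciferase at 10 nM with luciferin and ATP substrate; nearly all actives have a fitted effect of over 70% in size.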 To be noted: purified P. pyralis luciferase, luminescence, 5 min; series mostly up to 58.6 µM. Summed up:
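Purified P. pyralis luciferase at 10 nM in 50 mM Tris Acetate (final), luminescence read within 5 minutes of enzyme addition to compounds. Activity normalised to PTC124 versus DMSO; concentration-response curves classed by r2, magnitude and activity.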

Experiment [7] can be described thus: S16 Schwann cell viability assay (CellTiter-Glo assay) (AID 624031).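 Further: native untransfected S16 rat Schwann cells; nearly all actives have a fitted effect of over 70% in size.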 Particulars: S16 rat Schwann cells viability, 24 h; series mostly up to 57.5 µM. The method in brief: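 Cells were seeded at 500-750 per well in phenol red-free DMEM with 10% FBS and left overnight. Compounds or DMSO were pinned in, incubation ran 24 h at 37 °C/5% CO2, then CellTiter-Glo reagent was added and luminescence measured.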
(In general: ATP-based viability assays read luminescence as a measure of living cells.)

Experiment [8] is described as follows: S16 Schwann cell PMP22 intronic element firefly luciferase assay (AID 624032). Further: nearly all actives have a fitted effect of over 30% in size. Further: potency means the concentration at half of the fitted maximal effect. To be noted: S16 rat Schwann cells, PMP22 element FLuc, 24 h; series mostly up to 57.5 µM. The method in brief: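 Rat S16 Schwann cells stably carrying firefly luciferase driven by a PMP22 intronic element, in 10% FBS, treated 24 h at 37 C. ONE-Glo luminescence normalized to PTC124 control and DMSO (0%); curves classed by r2, magnitude and activity.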

The nature of experiment [9]: S16 Schwann cell PMP22 intronic element beta-lactamase assay (AID 624044; calls by dose curve; further: nearly all actives have a fitted effect of over 15% in size). To be noted: S16 rat Schwann cells, PMP22 element beta-lactamase FRET, 24 h; series mostly up to 38.3 µM. Summed up:
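Rat S16 Schwann cells with beta-Lac driven by a PMP22 intronic element, compound-treated 24 h at 37 °C. LiveBLAzer FRET B/G read: 460 nm normalized to potassium clavulanate vs DMSO; 535 nm FRET as viability; concentration-effect curves classified.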

SMILES strings stand for the structures. Records with an inconclusive call do not appear. Active and inactive are the calls of the source. Unless noted, the call rests on the fitted dose curve; in most records, active means well fitted curve in the direction sought with a large enough effect; inconclusive means small, poorly fitted or top-dose-only effect, or another doubt; inactive means no such curve, though single readings can be large; an effect the other way counts as inactive or inconclusive.

Chain of Voltage-gated inwardly rectifying potassium channel KCNH2 (Homo sapiens) (Q12809 whole entry, looked up): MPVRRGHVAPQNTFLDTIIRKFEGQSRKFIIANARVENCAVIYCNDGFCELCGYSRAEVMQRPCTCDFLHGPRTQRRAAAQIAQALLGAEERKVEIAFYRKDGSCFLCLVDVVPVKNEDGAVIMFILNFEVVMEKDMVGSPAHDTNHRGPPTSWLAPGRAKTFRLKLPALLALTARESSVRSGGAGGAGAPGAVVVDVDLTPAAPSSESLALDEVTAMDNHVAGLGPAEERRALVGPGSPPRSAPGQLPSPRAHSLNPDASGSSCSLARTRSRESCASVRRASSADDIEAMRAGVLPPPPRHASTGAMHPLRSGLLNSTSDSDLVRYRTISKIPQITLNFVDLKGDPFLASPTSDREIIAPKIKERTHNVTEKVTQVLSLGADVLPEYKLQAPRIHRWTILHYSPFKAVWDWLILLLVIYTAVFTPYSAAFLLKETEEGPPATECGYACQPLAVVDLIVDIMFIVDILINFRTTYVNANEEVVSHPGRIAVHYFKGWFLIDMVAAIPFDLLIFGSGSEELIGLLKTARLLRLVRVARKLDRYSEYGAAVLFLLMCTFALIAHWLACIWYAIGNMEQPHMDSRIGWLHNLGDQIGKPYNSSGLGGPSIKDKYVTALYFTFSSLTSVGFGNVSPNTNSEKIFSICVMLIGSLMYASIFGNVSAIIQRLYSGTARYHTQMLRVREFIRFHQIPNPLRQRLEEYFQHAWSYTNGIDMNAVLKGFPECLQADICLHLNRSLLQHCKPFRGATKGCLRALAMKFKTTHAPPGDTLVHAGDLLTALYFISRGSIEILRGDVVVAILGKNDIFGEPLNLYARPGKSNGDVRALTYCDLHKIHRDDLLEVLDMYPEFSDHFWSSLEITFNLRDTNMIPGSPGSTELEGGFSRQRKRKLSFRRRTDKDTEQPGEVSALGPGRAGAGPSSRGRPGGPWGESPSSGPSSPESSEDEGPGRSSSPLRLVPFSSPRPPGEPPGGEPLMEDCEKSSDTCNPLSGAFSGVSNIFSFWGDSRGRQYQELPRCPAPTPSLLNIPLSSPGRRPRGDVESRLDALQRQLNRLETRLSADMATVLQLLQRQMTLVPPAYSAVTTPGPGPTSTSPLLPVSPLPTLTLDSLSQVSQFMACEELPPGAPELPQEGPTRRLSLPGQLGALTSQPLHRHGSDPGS
Chain of Glutaminase kidney isoform, mitochondrial (Homo sapiens) (O94925 whole entry, looked up, canonical isoform): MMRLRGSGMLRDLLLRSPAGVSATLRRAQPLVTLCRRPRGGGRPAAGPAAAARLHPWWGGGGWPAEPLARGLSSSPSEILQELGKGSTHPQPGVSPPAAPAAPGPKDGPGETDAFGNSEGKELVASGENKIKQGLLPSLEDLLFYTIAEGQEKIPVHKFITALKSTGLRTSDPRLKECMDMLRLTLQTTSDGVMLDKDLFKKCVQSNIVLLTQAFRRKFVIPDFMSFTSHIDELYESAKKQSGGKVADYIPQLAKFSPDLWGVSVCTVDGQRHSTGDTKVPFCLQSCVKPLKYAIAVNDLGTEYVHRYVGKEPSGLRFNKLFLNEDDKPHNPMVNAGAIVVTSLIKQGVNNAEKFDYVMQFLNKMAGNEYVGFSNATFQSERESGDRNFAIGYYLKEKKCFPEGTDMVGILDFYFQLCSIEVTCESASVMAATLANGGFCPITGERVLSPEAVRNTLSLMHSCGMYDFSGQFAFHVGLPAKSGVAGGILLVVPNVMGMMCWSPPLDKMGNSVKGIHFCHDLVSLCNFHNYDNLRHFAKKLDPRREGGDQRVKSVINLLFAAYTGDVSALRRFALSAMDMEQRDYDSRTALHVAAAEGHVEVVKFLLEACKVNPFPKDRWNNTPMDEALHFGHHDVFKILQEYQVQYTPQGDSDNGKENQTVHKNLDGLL
Chain of Glucagon-like peptide 1 receptor (Homo sapiens) (P43220 whole entry, looked up): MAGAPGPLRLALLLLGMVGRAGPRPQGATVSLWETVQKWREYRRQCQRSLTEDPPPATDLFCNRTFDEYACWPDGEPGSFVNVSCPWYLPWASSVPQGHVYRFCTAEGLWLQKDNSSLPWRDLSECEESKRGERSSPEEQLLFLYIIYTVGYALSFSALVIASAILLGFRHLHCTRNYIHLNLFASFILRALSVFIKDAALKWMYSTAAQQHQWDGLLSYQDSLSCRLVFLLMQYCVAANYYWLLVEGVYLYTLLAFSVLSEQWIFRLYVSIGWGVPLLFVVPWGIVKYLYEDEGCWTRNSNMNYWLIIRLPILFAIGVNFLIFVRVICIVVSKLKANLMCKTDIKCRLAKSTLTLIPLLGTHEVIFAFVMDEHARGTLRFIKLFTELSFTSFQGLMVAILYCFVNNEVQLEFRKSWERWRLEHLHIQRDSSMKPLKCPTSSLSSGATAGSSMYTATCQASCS
Chain of Luciferin 4-monooxygenase (Photinus pyralis) (P08659 whole entry, looked up): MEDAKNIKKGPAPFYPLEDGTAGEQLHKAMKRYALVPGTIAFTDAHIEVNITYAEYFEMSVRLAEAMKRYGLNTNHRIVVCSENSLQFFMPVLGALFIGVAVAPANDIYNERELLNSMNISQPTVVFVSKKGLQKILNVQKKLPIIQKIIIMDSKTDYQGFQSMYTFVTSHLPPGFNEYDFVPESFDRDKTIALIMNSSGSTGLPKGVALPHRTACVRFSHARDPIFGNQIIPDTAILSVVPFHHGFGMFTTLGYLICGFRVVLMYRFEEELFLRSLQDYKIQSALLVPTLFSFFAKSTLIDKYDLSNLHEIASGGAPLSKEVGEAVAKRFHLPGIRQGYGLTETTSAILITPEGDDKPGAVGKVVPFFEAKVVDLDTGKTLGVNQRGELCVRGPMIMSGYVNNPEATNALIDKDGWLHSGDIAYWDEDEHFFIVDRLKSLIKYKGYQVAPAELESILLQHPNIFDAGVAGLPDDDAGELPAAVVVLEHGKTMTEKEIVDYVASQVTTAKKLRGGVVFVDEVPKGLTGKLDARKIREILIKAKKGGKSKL

Consider `O=c1[nH]c2cc([N+](=O)[O-])c([N+](=O)[O-])cc2[nH]c1=O`, for which the Potency result in experiment [1] and in [2] was “inactive” throughout. Moreover, the call in [3] and in experiment [4] was inactive.
Take `COC1=C(OC)C(=O)c2ccccc2C1=O`: the Potency entry in experiment [1] and in [2] was “inactive” in each case. Also, the result in experiment [3] and in experiment [4] was inactive.
Consider `O=C(O)[C@@H]1C[C@H](C(=O)O)N1`, for which the Potency result in [1], in experiment [5] and in experiment [2] was “inactive” throughout. The outcome in experiment [3] and in experiment [4] was inactive.
Consider `COc1cc2c(CCNC(C)=O)c[nH]c2cc1Cl`, for which the Potency entry in experiment [1] and in [2] was “inactive” in each case. In addition, the result in experiment [3] and in experiment [4] was inactive.
Take `COc1ccccc1N1CCN(CCCCNS(=O)(=O)c2cccc3c(N(C)C)cccc23)CC1`: the Potency in experiment [1] was 1.41 µM (active). Moreover, in experiment [2], the Potency result was “inactive”. Besides, the call in experiment [3] and in experiment [4] was inactive.
On to `CCCCC/C=C\CC(O)/C=C/c1cccc(CC(O)CCCCO)n1` (stereo unspecified), for which the Potency result in experiment [1] and in experiment [2] was “inactive” each time. In addition, in [3], the result was inactive.
As to `NCCCS(=O)(=O)O`, the Potency result in [1] and in experiment [2] was “inactive” in each case. Besides, the result in experiment [3] and in experiment [4] was inactive.
As to `N=C(N)SCCc1ccc(CCSC(=N)N)cc1`, the Potency result in experiment [1] and in experiment [2] was “inactive” each time. Moreover, the result in experiment [3] and in experiment [4] was inactive.
On to `Cc1c(N)c(=O)n(-c2ccccc2)n1C`, for which, in [6], the Potency entry is “inactive”.
For the compound `O=C1C(SCCO)=C(SCCO)C(=O)c2ccccc21`, in [1], the Potency result was “inactive”. The Potency in experiment [5] is 10 µM (active). Also, in experiment [3], the result was inactive.
For `CN1CCc2cc(NC(=O)Nc3cccnc3)ccc21`, the Potency entry in experiment [1], in experiment [5] and in experiment [2] was “inactive” each time. In addition, the result in [3] and in experiment [4] was inactive.
On to `C[C@@H](CN1CCC(Cc2ccccc2)CC1)[C@@H](O)c1ccc(O)cc1`, for which the Potency in experiment [1] was 0.631 µM (active). Moreover, the Potency result in experiment [2] is “inactive”. The outcome in [3] and in experiment [4] was inactive.
`NCCCCCCCCCCN`: the Potency result in experiment [1] and in [2] was “inactive” throughout. In addition, the compound was classed as inactive in experiment [3] and in experiment [4].
As to `N#C/C(=C\c1ccc(O)c(O)c1)C(=O)c1ccc(O)c(O)c1`, the Potency entry in experiment [1] and in experiment [2] was “inactive” each time. Besides, the call in experiment [3] and in experiment [4] was inactive.
For the compound `CC(C)OC(=O)c1cc(C(=O)OC(C)C)cc([N+](=O)[O-])c1`, in experiment [6], the Potency result was “inactive”.
With `NC(N)=NC(=O)c1nc(Cl)c(N2CCCCCC2)nc1N`, the Potency in experiment [1] is 8.91 µM (active). Moreover, in experiment [2], the Potency entry was “inactive”. Also, the compound was called inactive in [3] and in experiment [4].
For the compound `O=C(Nc1ccccc1)c1cc([N+](=O)[O-])ccc1Cl`, the Potency result in experiment [1] and in [2] was “inactive” in each case. Further, the outcome in [3] and in experiment [4] was inactive.
As for `N=C(N)N`, the Potency entry in experiment [6] is “inactive”.
With `COc1cc(OC)c(/C=C2/C(=O)Nc3ccccc32)c(OC)c1`, the Potency entry in experiment [1] and in [2] was “inactive” in each case. The call in experiment [3] and in experiment [4] was inactive.
For `CCCCCCCCCCCCCCCCCC(=O)NCC(COP(=O)([O-])OCC[N+](C)(C)C)OCC` (stereo unspecified), the Potency result in experiment [1] and in experiment [2] was “inactive” throughout. The outcome in experiment [3] and in [4] was inactive.
For `OCC1O[C@H](O)C(Cl)C(O)C1O` (stereo partly specified), the Potency result in [1] and in [2] was “inactive” throughout. In addition, the result in experiment [3] and in [4] was inactive.
As for `O=C(O)c1cc(=O)c2c(Cl)cc(Cl)cc2[nH]1`, the Potency result in experiment [1], in experiment [5] and in experiment [2] was “inactive” each time. The call in [3] and in experiment [4] was inactive.
On to `O=[N+]([O-])c1ccc2c(c1)S(=O)(=O)C=C2`, for which the Potency entry in [5] and in experiment [2] was “inactive” throughout. Besides, in [3], the compound was classed as inactive.
With `Cc1[nH]cnc1CN1CCc2c(c3ccccc3n2C)C1=O`, the Potency result in [6], in experiment [7] and in experiment [8] was “inactive” throughout.
Take `CSc1ccccc1N1CCN(CCCCCC(=O)NC2CCCc3ccccc32)CC1` (stereo unspecified): the Potency entry in experiment [5] and in [2] was “inactive” throughout. Besides, the compound was classed as inactive in [3] and in experiment [4].
As for `Nc1nc(Cl)nc2c1ncn2[C@@H]1O[C@H](COP(=O)(O)OP(=O)(O)OP(=O)(O)O)[C@@H](O)[C@H]1O`, the Potency entry in experiment [5] and in experiment [2] was “inactive” each time. For the same compound, the compound was called inactive in experiment [3] and in experiment [4].
`CCC1C(=O)OCC1Cc1cncn1C` (stereo unspecified): the Potency result in [6], in experiment [7], in experiment [8], in [9], in [5] and in experiment [2] was “inactive” in each case. The compound was called inactive in [3] and in experiment [4].
As for `Nc1nc(SCc2ccc([N+](=O)[O-])cc2)c2ncn([C@@H]3O[C@H](CO)[C@@H](O)[C@H]3O)c2n1`, the Potency entry in experiment [5] and in experiment [2] was “inactive” in each case. Moreover, the compound was called inactive in [3] and in experiment [4].
In the case of `O=C(c1ccc(OCCCc2cnc[nH]2)cc1)C1CC1`, the Potency result in [5] and in experiment [2] was “inactive” each time. In addition, the compound was classed as inactive in experiment [3] and in [4].
Take `CO/S(=N\S(=O)(=O)c1ccc(Cl)cc1)c1ccc([N+](=O)[O-])cc1` (stereo unspecified): the Potency entry in [5] and in experiment [2] was “inactive” each time. The compound was called inactive in experiment [3] and in [4].
Consider `CN1C2CCC1CC(OC(=O)C(O)c1ccccc1)C2` (stereo unspecified), for which the Potency entry in experiment [5] and in experiment [2] was “inactive” each time. In addition, the call in experiment [3] and in experiment [4] was inactive.
Turning to `O=P(O)(O)C(Cl)(Cl)P(=O)(O)O`, the Potency result in experiment [5] and in experiment [2] was “inactive” throughout. Besides, the compound was classed as inactive in [3] and in [4].
As for `CN(C)c1nc(N)c(C(=O)N=C(N)N)nc1Cl`, the Potency entry in experiment [5] and in [2] was “inactive” throughout. The result in experiment [3] and in experiment [4] was inactive.
As for `C=CC(C)=C[C@@]1(C)SC(=O)C(C)=C1O`, the Potency result in experiment [5] and in experiment [2] was “inactive” in each case. Also, the compound was classed as inactive in [3] and in experiment [4].
As for `NCC1OC(O[C@H]2[C@H](O)[C@@H](OC3C(O)C(N)CC(N)C3OC3OC(CO)C(O)C(O)C3N)O[C@@H]2CO)C(N)C(O)C1O` (stereo partly specified), the Potency result in experiment [5] and in experiment [2] was “inactive” throughout. The call in experiment [3] and in experiment [4] was inactive.
For the compound `COC(=O)C1=C(C)NC(C)=C(C(=O)OCC(C)C)C1c1ccccc1[N+](=O)[O-]` (stereo unspecified), in experiment [8], the Potency was 32.2 µM (active). Moreover, the Potency entry in experiment [9] was “inactive”.
